In all, about 390,000 compounds went through this assay and about 910 (0.23%) were called active. Not shown: some 5% with an inconclusive outcome. The sample holds actives, similar compounds and a random draw of the others, so the mix is not that of the screen. Calls follow the shape of the dose curve; as a rule, active = well fitted inhibition curve with a large enough effect; inconclusive = small, poorly fitted or top-dose-only effect; inactive = no such curve, though single readings can be large or run the other way.
target: Ubiquitin carboxyl-terminal hydrolase 1 (Homo sapiens) (UniProt O94782); experiment: Inhibitors of USP1/UAF1: Primary Screen; settings: recombinant USP1/UAF1, Ub-Rhodamine cleavage fluorescence; series mostly up to 57.1 µM; activity change, negative = inhibition: at the top concentration; also: nearly all actives have a fitted effect of over 60% in size
From the text: Deubiquitinating enzymes (DUBs) are a class of enzymes that can cleave isopeptide bond formed between the C-terminal carboxylate of ubiquitin and a lysine side-chain amino group on the target protein. Among them, ubiquitin specific proteases (USPs) constitute the largest DUB family. Human USPs are emerging as promising targets for pharmacological intervention because of their connection to a number of human diseases, including prostate, colon and breast cancer (1, 2), pediatric acute lymphoblastic leukemia (3), and familial cylindromatosis (4). The advantage of inhibiting USPs lies in the potential specificity of therapeutic intervention that can lead to better efficacy and reduce nonspecific side effects. In a collaboration between the University of Delaware and the NIH Chemical Genomics Center, a high-throughput screen assay was developed to screen for USP1/UAF1 inhibitors. This miniaturized assay has a fluorescent read-out and is used to screen the NIH Molecular Libraries Small Molecule Repository (MLSMR) in order to identify a small molecule that inhibits USP1. NIH Chemical Genomics Center [NCGC] NIH Molecular Libraries Probe Centers Network [MLPCN] MLPCN Grant: DA030552 Assay Submitter (PI): Zhihao Zhuang, University of Delaware 1. Priolo, C., et al. (2006) The isopeptidase USP2a protects human prostate cancer from apoptosis. Cancer Res 66, 8625-8632 2. Popov, N., et al. (2007) The ubiquitin-specific protease USP28 is required for MYC stability. Nat Cell Biol 9, 765-774 3. De Pitta, C., et al. (2005) A leukemia-enriched cDNA microarray platform identifies new transcripts with relevance to the biology of pediatric acute lymphoblastic leukemia. Haematologica 90, 890-898 4. Kovalenko, A., et al. (2003) The tumour suppressor CYLD negatively regulates NF-kappaB signalling by deubiquitination. Nature 424, 801-805
3 microliters of reagents (buffer in columns 3 and 4 as negative control and 1nM USP1/UAF1 complex in columns 1, 2, and 5-48) are dispensed into Greiner black solid bottom 1536-well assay plates. Compounds are then transferred via Kalypsys pin tool equipped with 1536-pin array (10nl slotted pins, V&P Scientific, San Diego, CA). Following an incubation step of 15 min at room temperature, 1ul of Ub-Rho substrate (150nM final concentration) is added to initiate the reaction. The plates are immediately centrifuged at 1000 rpm for 15 seconds, and subsequently transferred to a ViewLux high-throughput CCD imager (PerkinElmer) wherein kinetic measurements of fluorescence are acquired using 480 nm excitation/540 nm emission filter set (6 reads every 60 seconds, see Table 1). All reagents are diluted in an assay buffer consisting of 50mM HEPES (pH 7.8), 0.5mM EDTA, 0.1 mg/ml BSA, 1mM TCEP, and 0.01% Tween-20.
% is scaled to controls: 0 for no effect and ±100 for the full control effect; potency is read from the fitted curve at half-maximal effect.

Sequence of Ubiquitin carboxyl-terminal hydrolase 1 (Homo sapiens) (O94782 whole entry, looked up): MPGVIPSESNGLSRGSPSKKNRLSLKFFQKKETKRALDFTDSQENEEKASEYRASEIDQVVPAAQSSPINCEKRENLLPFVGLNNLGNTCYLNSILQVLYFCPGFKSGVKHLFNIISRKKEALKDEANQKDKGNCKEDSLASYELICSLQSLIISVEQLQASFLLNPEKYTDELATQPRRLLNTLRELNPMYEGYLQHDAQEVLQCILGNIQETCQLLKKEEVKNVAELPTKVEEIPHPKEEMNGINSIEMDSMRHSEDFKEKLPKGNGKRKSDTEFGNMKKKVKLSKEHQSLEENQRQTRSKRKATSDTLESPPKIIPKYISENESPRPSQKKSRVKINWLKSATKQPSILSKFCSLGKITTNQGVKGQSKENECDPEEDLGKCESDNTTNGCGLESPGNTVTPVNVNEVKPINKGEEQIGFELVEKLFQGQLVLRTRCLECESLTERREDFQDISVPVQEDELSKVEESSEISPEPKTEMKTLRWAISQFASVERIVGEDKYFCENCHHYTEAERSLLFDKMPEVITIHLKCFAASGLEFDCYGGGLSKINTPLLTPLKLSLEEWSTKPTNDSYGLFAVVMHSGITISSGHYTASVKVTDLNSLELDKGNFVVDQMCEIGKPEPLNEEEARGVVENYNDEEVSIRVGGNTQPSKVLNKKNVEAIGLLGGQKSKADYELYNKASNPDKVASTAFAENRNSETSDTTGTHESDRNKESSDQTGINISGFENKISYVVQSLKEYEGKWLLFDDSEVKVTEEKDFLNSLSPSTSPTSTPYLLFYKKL

Structure (SMILES) | Potency | activity change, negative = inhibition
CC(=O)C1(O)CCC2C3CCC4=C(Cl)C(=O)CCC4(C)C3CCC21C (stereo not given) | – | -6.63% (inactive)
Cc1ncoc1C(=O)NCC1=C(c2cccc3ccccc23)C[C@@H]2CC[C@H]1N2Cc1ccco1 | – | -26.1% (inactive)
Cc1ccc(OC(=O)N(C)C[C@@H]2OCc3cnnn3CCCC(=O)N([C@H](C)CO)C[C@@H]2C)cc1 | – | -16.6% (inactive)
C[N+](C)(C)CCOP(=O)([O-])OC[C@H](O)CO | – | 1.6% (inactive)
Cc1c(C(=O)O)cccc1-n1c(C)cc(/C=C2\C(=O)NC(=O)N(c3ccc4c(c3)OCO4)C2=O)c1C | – | -1.73% (inactive)
CN(C)CC1Oc2ccccc2OC1(O)c1ccccc1 (stereo not given) | – | -24% (inactive)
COC(=O)C1=C(c2ccc(OCc3ccccc3)cc2)C[C@@H]2CC[C@H]1N2C(=O)NCc1cccc(F)c1 | – | -16.5% (inactive)
COc1cc(C2c3cc4c(cc3C(O)C3COC(=O)C23)OCO4)cc(OC)c1OC (stereo not given) | – | -15.3% (inactive)
COC(=O)C1=C(c2ccccc2)C[C@@H]2CC[C@H]1N2C(=O)NCc1ccco1 | – | -13.6% (inactive)
COc1cc(Cn2c(N)c(C(=O)NCc3ccco3)c3nc4ccccc4nc32)cc(OC)c1OC | 22.4 µM (active) | –
Cc1ccc(-n2c(/C=C/c3cccc(C(F)(F)F)c3)nc3ccccc3c2=O)cc1 | – | -2.31% (inactive)
O=C1C2CCN(CC2)C1(CO)CO | – | -25.6% (inactive)
COc1cccc(N2C(=O)NC(=O)/C(=C\c3cn(C)c4ccccc34)C2=O)c1 | 11.2 µM (active) | –
O=C1NC(=O)N(c2ccccc2)C(=O)/C1=C/c1ccc([N+](=O)[O-])s1 | 28.2 µM (active) | –
Cn1cc(/C=C/c2nc3ccccc3c(=O)n2-c2ccccc2)c2ccccc21 | – | -33.4% (inactive)

Reference: PubChem BioAssay AID743255 (National Center for Advancing Translational Sciences (NCATS), 2014)
